Reference: the supplement of paper PMC3334620
Whole data set: some 33,000 sequences, median “E-score (-0.5 to 0.5)” near -0.015, cut for the highest 2% near 0.3. What follows is part of a selection rich in the highest values, with near analogues and random picks from the rest.

Target: T1, Abf1 (UniProt P14164)
T1 sequence: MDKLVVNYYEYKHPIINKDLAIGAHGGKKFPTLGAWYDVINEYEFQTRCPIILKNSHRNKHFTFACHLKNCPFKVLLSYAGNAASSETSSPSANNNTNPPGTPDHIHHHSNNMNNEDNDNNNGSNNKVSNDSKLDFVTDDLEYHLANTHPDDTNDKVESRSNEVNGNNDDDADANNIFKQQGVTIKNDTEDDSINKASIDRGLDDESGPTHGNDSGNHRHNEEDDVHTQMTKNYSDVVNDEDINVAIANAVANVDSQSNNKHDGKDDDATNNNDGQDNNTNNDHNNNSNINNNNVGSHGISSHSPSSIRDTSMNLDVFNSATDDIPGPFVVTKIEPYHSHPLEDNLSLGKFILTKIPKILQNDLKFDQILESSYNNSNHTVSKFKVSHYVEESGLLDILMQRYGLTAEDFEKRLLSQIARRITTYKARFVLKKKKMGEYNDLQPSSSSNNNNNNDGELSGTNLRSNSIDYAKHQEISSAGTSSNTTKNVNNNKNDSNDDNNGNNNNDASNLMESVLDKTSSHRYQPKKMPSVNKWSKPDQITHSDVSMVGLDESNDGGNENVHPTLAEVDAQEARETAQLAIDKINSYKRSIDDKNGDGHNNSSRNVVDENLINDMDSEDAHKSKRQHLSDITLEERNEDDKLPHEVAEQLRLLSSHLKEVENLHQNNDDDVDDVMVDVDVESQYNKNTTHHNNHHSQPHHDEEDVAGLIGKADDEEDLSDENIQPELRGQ
Assay: PBM E-score (8-mer binding enrichment) (E-score (-0.5 to 0.5)); higher = stronger / more preferred TF binding
Conditions: protein concentration: 200 nM; construct: GST-full length
Method: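 Universal 'all 10-mer' protein binding microarrays (Agilent AMADID 015681) probed with GST-tagged S. cerevisiae TFs (full-length or DBD) made by in vitro transcription/translation (PURExpress), about 100-200 nM. Bound TF was detected with fluorescent anti-GST. Each ungapped 8-mer (which stands for itself and its reverse complement) is scored by the PBM enrichment score (E-score), a modified Wilcoxon-Mann-Whitney statistic from -0.5 to +0.5, computed with the Universal PBM Analysis Suite. Scale: above 0.35 generally sequence-specific binding.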

Row | Sequence | PBM E-score
1 | AGTGATGG | 0.056
2 | AATAACGC | -0.118
3 | AATTAATA | 0.302
4 | CTATGTCA | 0.31
5 | CATCGTCG | 0.231
6 | GCGCTGTA | -0.132
7 | GCCGTTGA | 0.173
8 | ATATCATG | 0.297
9 | GGGTCTAA | -0.112
10 | CCTGGCGA | -0.127
11 | CGTATCAA | 0.343
12 | ACCCTTCA | -0.0788
13 | AGATCACA | 0.138
14 | AGCGTGCA | 0.0338
15 | AGGTGACC | 0.14
16 | ACCGATAT | 0.0499
17 | CTGCACGA | 0.303
18 | ATGATGAC | 0.306
19 | CACCAATG | 0.0285
20 | AGGCGGAT | -0.0114
21 | CTGACGTC | 0.137
22 | GAGTGAAA | -0.117
23 | CGTACAAA | 0.408

Row | Sequence | PBM E-score
24 | CAAAGTGA | 0.28
25 | TCCGGCGA | 0.069
26 | GTGGACAA | 0.133
27 | GGATGAAA | 0.128
28 | GTAACTAA | -0.0125
29 | CAATGATA | 0.322
30 | CCTGCGTC | -0.22
31 | GATGTCAC | 0.395
32 | AAGGGTTA | 0.0193
33 | ATTATGTC | 0.303
34 | TAGTGTGA | 0.137
35 | GCAGGCAC | -0.145
36 | GCACACGA | 0.303
37 | CACAAAAA | 0.0732
38 | ATACGTAC | 0.165
39 | CGAATTCC | -0.0103
40 | GTAAGAAA | 0.176
41 | ACCGTCAA | 0.143
42 | GGTCCTGA | -0.0764
43 | ACGTGATA | 0.318
44 | CTTCTTTA | 0.12
45 | AGGGGTAT | -0.179
46 | CGATGAGA | 0.19

Row | Sequence | PBM E-score
47 | GACCGTGC | 0.108
48 | ACTCGTAT | 0.305
49 | CTCACCGC | 0.0255
50 | AACGATCC | -0.00029
51 | AGAGTGAC | 0.288
52 | ATCGTGCC | 0.276
53 | ATCGTCAC | 0.389
54 | CGGCCTAA | -0.0583
55 | CATTGGTC | -0.0867
56 | GGTACAAA | 0.0902
57 | CCGTCATC | 0.128
58 | ATAATCAC | 0.331
59 | TCAATAGA | -0.172
60 | CGCCACCA | -0.138
61 | ACATCAGT | -0.0164
62 | GTATATAA | 0.286
63 | GCGTGTCA | 0.0814
64 | CGTGCAAC | 0.247
65 | CCCGGGCC | -0.304
66 | GACATTAA | 0.227
67 | AATTCGTG | 0.224
68 | CACGCCGG | -0.0297
69 | ATCCCCGC | -0.211

Row | Sequence | PBM E-score
70 | CATTAGGC | 0.0172
71 | ATTTATTA | 0.309
72 | GGCAAAAC | -0.0611
73 | GCATATCC | 0.179
74 | GGTGATAA | 0.404
75 | AGCATCAT | 0.0136
76 | GCGACAGA | -0.0736
77 | ATTACGGA | 0.303
78 | CAACGATC | 0.103
79 | AAGTGACG | 0.352
80 | CATATTAA | 0.315
81 | GTTCGAAC | 0.21
82 | ACCTGCAT | 0.013
83 | CAAATAGA | 0.0564
84 | AAGAATCT | -0.115
85 | AGGGTAAT | 0.0413
86 | CGGTCAAC | 0.0203
87 | ACCTTGGG | -0.0211
88 | GGGTTATA | -0.105
89 | GACATTTA | 0.0126
